Laboratory results reported in PubChem BioAssay (NCI).
About 83,000 compounds went through this panel and 20% of them were active in at least one assay; those are over-represented in the sample as a whole.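 Negative percent growth values reflect cell death: -40 means 40% of the cells present at the start died, and -100 means all died.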 Activity calls are given as the source filed them. Rule for the calls: active = growth percent below 10; inactive = the rest.

Legend:
Assay in all cases: NCI-60 one-dose screen, 48 h (100 = growth as untreated, 0 = no growth, -100 = all killed)
Conditions in all cases: 10 µM unless noted
HCT-15 colon = test system: HCT-15 colon
HT29 colon = test system: HT29 colon
SNB-75 CNS = test system: SNB-75 CNS
SNB-19 CNS = test system: SNB-19 CNS
U251 CNS = test system: U251 CNS
PC-3 prostate = test system: PC-3 prostate
SK-MEL-5 melanoma = test system: SK-MEL-5 melanoma
UACC-62 melanoma = test system: UACC-62 melanoma
LOX IMVI melanoma = test system: LOX IMVI melanoma
SK-MEL-28 melanoma = test system: SK-MEL-28 melanoma
SK-MEL-2 melanoma = test system: SK-MEL-2 melanoma
EKVX NSCLC = test system: EKVX NSCLC
SN12C renal = test system: SN12C renal
TK-10 renal = test system: TK-10 renal
ACHN renal = test system: ACHN renal
CAKI-1 renal = test system: CAKI-1 renal
A498 renal = test system: A498 renal
CCRF-CEM leukemia = test system: CCRF-CEM leukemia
MOLT-4 leukemia = test system: MOLT-4 leukemia

Measured: growth

CCOC(=O)c1cc(C(=O)c2ccc(OC)c(OC)c2)n2ccc(-c3ccccn3)cc12
inactive: HCT-15 colon 83% | HT29 colon 76.4% | SNB-75 CNS 24.1% | SNB-19 CNS 67.8% | U251 CNS 21.7% | PC-3 prostate 87% | SK-MEL-5 melanoma 37.1% | UACC-62 melanoma 83.5% | LOX IMVI melanoma 84.7% | SK-MEL-28 melanoma 71% | SK-MEL-2 melanoma 70.9% | EKVX NSCLC 92.2% | SN12C renal 60.6% | TK-10 renal 55.4% | ACHN renal 30% | CAKI-1 renal 78.7% | A498 renal 42.1% | CCRF-CEM leukemia 111% | MOLT-4 leukemia 124%

C=C1C(=O)O[C@H]2[C@H]1CC/C(COC(=O)NCc1ccc(Cn3c(=O)sn(-c4ccc(Cl)cc4)c3=O)cc1)=C\CC[C@@]1(C)O[C@@H]21
active: CCRF-CEM leukemia 0.529%
inactive: HCT-15 colon 54.5% | HT29 colon 37.8% | SNB-75 CNS 79.7% | SNB-19 CNS 91.9% | U251 CNS 90.2% | PC-3 prostate 76.2% | SK-MEL-5 melanoma 97.6% | UACC-62 melanoma 76.5% | LOX IMVI melanoma 58.4% | SK-MEL-28 melanoma 101% | SK-MEL-2 melanoma 88.2% | EKVX NSCLC 99.6% | SN12C renal 70.4% | TK-10 renal 45% | ACHN renal 65.5% | CAKI-1 renal 61% | A498 renal 107% | MOLT-4 leukemia 23.2%

COc1cc(OC)cc(C(=O)Nc2cc(-c3cccnc3)nc(NCCCN3CCOCC3)n2)c1
inactive: HCT-15 colon 90.6% | HT29 colon 85.2% | SNB-75 CNS 109% | SNB-19 CNS 98.7% | U251 CNS 90.6% | PC-3 prostate 85.4% | SK-MEL-5 melanoma 68.3% | UACC-62 melanoma 97.6% | LOX IMVI melanoma 88.1% | SK-MEL-28 melanoma 101% | SK-MEL-2 melanoma 84.1% | EKVX NSCLC 103% | SN12C renal 86.4% | TK-10 renal 95.5% | ACHN renal 103% | CAKI-1 renal 101% | A498 renal 83.3% | MOLT-4 leukemia 82.3%

C=C(C)[C@@H]1CC[C@]2(C(=O)N3CCN(C)CC3)CC[C@]3(C)[C@H](CC[C@@H]4[C@@]5(C)C/C(=C/c6ccncc6)[C@H](O)C(C)(C)[C@@H]5CC[C@]43C)[C@@H]12
active: HCT-15 colon -28.6% [100 µM] | HT29 colon -65.8% [100 µM] | SNB-75 CNS 4.76% [100 µM] | U251 CNS -70.5% [100 µM] | PC-3 prostate -20.2% [100 µM] | SK-MEL-5 melanoma -82.4% [100 µM] | UACC-62 melanoma -56% [100 µM] | LOX IMVI melanoma -77.3% [100 µM] | SK-MEL-28 melanoma -54.3% [100 µM] | SK-MEL-2 melanoma -60.1% [100 µM] | EKVX NSCLC -1.55% [100 µM] | SN12C renal -44.2% [100 µM] | ACHN renal -0.441% [100 µM] | A498 renal -28.9% [100 µM] | CCRF-CEM leukemia -5.24% [100 µM] | MOLT-4 leukemia -24.4% [100 µM]
inactive: SNB-19 CNS 14.4% [100 µM] | TK-10 renal 22% [100 µM] | CAKI-1 renal 12.1% [100 µM]

O=C(Nc1ccc(Cl)c(C(F)(F)F)c1)Nc1ccc(-c2cccnc2)cc1N1CCC(CO)CC1
inactive: HCT-15 colon 14.8% | SNB-75 CNS 85.4% | SNB-19 CNS 29.1% | U251 CNS 21% | PC-3 prostate 12.4% | SK-MEL-5 melanoma 11.3% | UACC-62 melanoma 37% | LOX IMVI melanoma 26.6% | SK-MEL-28 melanoma 32.3% | EKVX NSCLC 37.2% | SN12C renal 31% | TK-10 renal 22.2% | ACHN renal 17.3% | CAKI-1 renal 34.3% | A498 renal 14.3%
active: HT29 colon 9.16% | SK-MEL-2 melanoma -10.3% | CCRF-CEM leukemia 9.72% | MOLT-4 leukemia 4.83%

Cc1ccc(-n2nc3n(/c2=N\C(=O)NS(=O)(=O)c2ccc(C)cc2)CCN3C2=NCCN2)cc1
inactive: HCT-15 colon 105% | HT29 colon 107% | SNB-75 CNS 85.6% | SNB-19 CNS 99.2% | U251 CNS 105% | PC-3 prostate 96.4% | SK-MEL-5 melanoma 105% | UACC-62 melanoma 95.9% | LOX IMVI melanoma 113% | SK-MEL-28 melanoma 101% | SK-MEL-2 melanoma 109% | EKVX NSCLC 99.5% | SN12C renal 97% | TK-10 renal 101% | ACHN renal 94.5% | CAKI-1 renal 90% | A498 renal 93.5% | CCRF-CEM leukemia 107% | MOLT-4 leukemia 112%

COc1cc(-c2nc(SCCC(C)C)nc(Nc3ccccc3)c2C#N)cc(OC)c1OC
inactive: HCT-15 colon 96.8% | HT29 colon 82.3% | SNB-75 CNS 66.8% | SNB-19 CNS 99.4% | U251 CNS 85% | PC-3 prostate 83.8% | SK-MEL-5 melanoma 97.3% | UACC-62 melanoma 71.8% | LOX IMVI melanoma 99.4% | SK-MEL-28 melanoma 103% | SK-MEL-2 melanoma 103% | EKVX NSCLC 100% | SN12C renal 89.5% | TK-10 renal 110% | ACHN renal 94% | CAKI-1 renal 72.4% | A498 renal 69.9% | CCRF-CEM leukemia 88.6% | MOLT-4 leukemia 84.3%

CCCCCCNC(=O)Nc1ncnc2c1ncn2-c1ccccc1
inactive: HCT-15 colon 95.2% | HT29 colon 99.4% | SNB-75 CNS 72.7% | SNB-19 CNS 94.2% | U251 CNS 94.8% | PC-3 prostate 89.4% | SK-MEL-5 melanoma 98.3% | UACC-62 melanoma 97.6% | LOX IMVI melanoma 102% | SK-MEL-28 melanoma 104% | SK-MEL-2 melanoma 91.3% | EKVX NSCLC 92.2% | SN12C renal 97.3% | TK-10 renal 94% | ACHN renal 90.7% | CAKI-1 renal 85.8% | A498 renal 83.1% | CCRF-CEM leukemia 103%
